High-throughput results deposited in PubChem by National Center for Advancing Translational Sciences (NCATS).
Shown are actives, neighbours in structure and some others; about 7.4% of the full set was active somewhere.
Luc counter = Counterscreen for Luciferase (Kinase-Glo TM) Inhibition; actives 0.28% (n = 200,000); Kinase-Glo luciferase, ATP luminescence, 8 min; Potency, µM (top dose mostly 38.3 µM), usual class: inhibitors; AID 1379, 2008; Luciferin 4-monooxygenase (Photuris pensylvanica), Q27757; also: nearly all actives have a fitted effect of over 60% in size
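Compounds were added to a substrate mix at pH 7.2 (50 mM imidazole, 10 uM ATP, within the enzyme's linear range), followed by Kinase-Glo detection reagent; luminescence was measured after 8 minutes at ambient temperature.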
FLuc counter = qHTS profiling assay for firefly luciferase inhibitor/activator using purifed enzyme and Km concentrations of substrates (counterscreen for miR-21 project). Luciferin 4-monooxygenase (Photinus pyralis), P08659. purified FLuc, Km substrates, luminescence inhibition. Potency, µM (top dose mostly 57.5 µM), most hits filed as inhibitors. actives 6.9% (n = 360,000). AID 588342, 2011; also: nearly all actives have a fitted effect of over 55% in size
Target sequence (P08659 whole entry, looked up): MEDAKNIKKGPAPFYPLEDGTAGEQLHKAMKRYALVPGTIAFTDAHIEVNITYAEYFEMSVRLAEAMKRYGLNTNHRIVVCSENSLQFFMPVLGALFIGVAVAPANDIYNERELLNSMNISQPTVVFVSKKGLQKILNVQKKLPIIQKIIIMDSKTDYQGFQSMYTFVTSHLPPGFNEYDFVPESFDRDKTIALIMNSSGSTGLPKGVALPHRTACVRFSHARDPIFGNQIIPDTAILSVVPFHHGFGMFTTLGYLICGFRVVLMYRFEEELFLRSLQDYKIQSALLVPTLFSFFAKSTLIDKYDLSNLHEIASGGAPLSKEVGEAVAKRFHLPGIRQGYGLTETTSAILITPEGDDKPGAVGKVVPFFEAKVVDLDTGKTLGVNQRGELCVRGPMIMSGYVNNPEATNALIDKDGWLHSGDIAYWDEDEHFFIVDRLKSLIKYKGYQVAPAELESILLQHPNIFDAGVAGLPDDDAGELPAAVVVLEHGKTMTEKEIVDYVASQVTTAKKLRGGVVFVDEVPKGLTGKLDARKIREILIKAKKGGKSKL
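Biochemical qHTS of compounds, final roughly 60 µM downward over six points, against 10 nM purified firefly luciferase using Km concentrations of substrates (10 uM D-luciferin, 10 uM ATP) in Tris acetate pH 7.5 buffer; luminescence output.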
Rab9 prom act = qHTS Assay for Rab9 Promoter Activators; Potency, µM (top dose mostly 9.22 µM), usual class: activators; AID 485297, 2010; Huh7 Rab9 promoter-luciferase reporter, luminescence, 24 h; actives 2.8% (n = 320,000); also: nearly all actives have a fitted effect of over 60% in size
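Luciferase signal after 10 min detection reagent at ambient indicates Rab9 promoter upregulation; stably transfected Huh7 cells were treated 24 h with compound in DMSO at 37 °C, 5% CO2.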
NPC1 prom act = qHTS Assay for NPC1 Promoter Activators; Huh7 NPC1 promoter luciferase reporter, 24 h; Potency, µM (series often up to 9.22 µM), actives largely listed as activators; actives 2.4% (n = 320,000); AID 485313, 2010; also: nearly all actives have a fitted effect of over 60% in size
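Huh7 cells stably carrying NPC1 promoter–luciferase, plated in Opti-MEM with 10% FBS for 2 h, were exposed to compound in DMSO for 24 h at 37 °C; luciferase reagent was added for 10 min and luminescence read.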
ELG1 genotoxic = qHTS screen for small molecules that induce genotoxicity in human embryonic kidney (HEK293T) cells expressing luciferase-tagged ELG1; HEK293T ELG1-luciferase reporter, luminescence, 16 h; Potency, µM (top dose mostly 46 µM), actives largely listed as activators; actives 1.3% (n = 330,000); AID 504466, 2011; also: nearly all actives have a fitted effect of over 60% in size
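HEK293T cells expressing luciferase-tagged ELG1 were exposed to compound or DMSO vehicle for 16 hr at 37 °C and 5% CO2. Luciferase activity was then measured with ONE-Glo after 30 min at room temperature.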
SMN2 splice up = qHTS Assay for Enhancers of SMN2 Splice Variant Expression; AID 1458, 2008; HEK293 SMN2-luciferase splicing reporter, luminescence, 30-36 h; Potency, µM (doses to about 46.1 µM), actives largely listed as activators; actives 2.8% (n = 210,000); also: nearly all actives have a fitted effect of over 55% in size
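HEK293 cells carry an SMN2 minigene-luciferase reporter in which exon 7 inclusion puts luciferase in frame. Cells were seeded at 2000 cells/well, attached for 10-12 hours, then exposed to compounds for 30-36 hours at 37C before ONE-Glo luminescence.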
A number is an active result; [ ] = dose if it differs, or a comment. Calls follow the shape of the dose curve; as a rule, active = well fitted curve in the direction sought with a large enough effect; inconclusive = small, poorly fitted or top-dose-only effect, or another doubt; inactive = no such curve, though single readings can be large; an effect the other way counts as inactive or inconclusive.

Cc1ccccc1-c1nc(-c2ccc(NC(=O)c3ccc(Br)o3)cc2)no1 was read as Luc counter inactive, FLuc counter inconclusive, Rab9 prom act inconclusive, NPC1 prom act inconclusive, ELG1 genotoxic inconclusive and SMN2 splice up inactive.
`Cc1ccc(CSc2ncc(Cl)c(C(=O)Oc3ccc(F)cc3)n2)cc1` gave FLuc counter inactive and SMN2 splice up inactive.
Screening CCN(Cc1cc(Cl)cc(C)c1O)Cc1c(O)ccc2ccccc12 returned Luc counter inactive[7.66 µM] and SMN2 splice up inactive[9.22 µM].
`CCOC(=O)c1cc(-c2ccc(OC)cc2)n(CCC(=O)NCCc2ccccc2)c1C` gave FLuc counter inactive.
`O=C(Nc1ccccc1F)c1ccc2c(Cl)c3c(nc2c1)CCC3` gave FLuc counter 0.15µM and SMN2 splice up inconclusive.
For O=C(N/N=C\c1ccncc1)c1ccc(Cl)s1 the results were FLuc counter 17µM, Rab9 prom act inactive, NPC1 prom act inactive and ELG1 genotoxic inactive.
Cc1c(Cl)cccc1NC(=O)c1cc(C2CC2)on1 was read as Luc counter inactive, FLuc counter 19µM, Rab9 prom act 3.5µM, NPC1 prom act inconclusive, ELG1 genotoxic inconclusive and SMN2 splice up inactive.
`C#CC(C)(C)NC(=O)c1ccc(-c2ccccc2F)cc1` gave FLuc counter 19µM, Rab9 prom act inconclusive, NPC1 prom act inconclusive and ELG1 genotoxic inconclusive.
Screening CN(C)S(=O)(=O)N1CCc2ccc(NC(=O)c3ccccc3Cl)cc2C1 returned FLuc counter 11µM, Rab9 prom act inactive, NPC1 prom act inactive and ELG1 genotoxic inactive.
For Cc1ccc(Nc2cc(C)nc(-c3ccccc3)n2)cc1 the results were FLuc counter 21µM, Rab9 prom act inconclusive, NPC1 prom act inconclusive and ELG1 genotoxic inconclusive.
Screening Cc1ccc(C(=O)Nc2nnc(C3CCCCC3)s2)o1 returned Luc counter inactive, FLuc counter 9.5µM, Rab9 prom act 4µM, NPC1 prom act 1.8µM, ELG1 genotoxic 3.7µM and SMN2 splice up 11µM.
Screening COc1ccc(CNC(=O)c2ccc(Cn3c(=O)c4cccn4c4cccnc43)cc2)c(OC)c1 returned FLuc counter inactive.
For COCCCNC(=S)NNC(=O)c1ccc2c(c1)OCO2 the results were Luc counter inactive, FLuc counter inactive, Rab9 prom act inactive, NPC1 prom act inactive, ELG1 genotoxic inactive and SMN2 splice up inactive.
For COc1cccc(/C=C/C(=O)OCC(=O)c2cc(C)n(CC3CCCO3)c2C)c1OC (configuration not stated) the results were FLuc counter 13µM, Rab9 prom act inactive, NPC1 prom act inactive and ELG1 genotoxic inactive.
For O=CN1CCN(C[C@H](O)CN2CCCCC2)CC1 the results were Luc counter inactive[7.66 µM] and SMN2 splice up inactive[9.22 µM].
O=C(c1ccccc1)c1coc2ccc(O)c(Cl)c12 was read as Luc counter inactive, FLuc counter inconclusive, Rab9 prom act inactive, NPC1 prom act inactive, ELG1 genotoxic inconclusive and SMN2 splice up inactive.
CCOC(=O)N1CCN(C(=O)c2cc(COc3c(F)cccc3F)on2)CC1 was read as FLuc counter 8.49µM, Rab9 prom act 3.16µM, NPC1 prom act 2.24µM and ELG1 genotoxic 14.6µM.
`CCCn1c(SCC(=O)N2CCc3ccccc32)nnc1-c1ccco1` gave Luc counter inactive, FLuc counter inactive, Rab9 prom act inactive, NPC1 prom act inactive, ELG1 genotoxic inactive and SMN2 splice up inactive.
Screening COc1cc(C2NC(=S)NC3=C2CCc2ccccc23)cc(OC)c1OC (configuration not stated) returned Luc counter inactive, FLuc counter inactive, Rab9 prom act inactive, NPC1 prom act inactive, ELG1 genotoxic inactive and SMN2 splice up inactive.
Screening COC(=O)c1ccc(/C=C/c2nc3ccccc3c(=O)[nH]2)cc1 returned FLuc counter 0.675µM, Rab9 prom act 1.12µM, NPC1 prom act 0.501µM and ELG1 genotoxic inconclusive.
O=C(Nc1ccc(Cl)c(Cl)c1)c1ccc(Cn2cc(Cl)cn2)cc1 was read as Luc counter inactive, FLuc counter 19µM, Rab9 prom act inactive, NPC1 prom act inactive, ELG1 genotoxic inactive and SMN2 splice up inactive.
For COc1ccc(C)cc1NS(=O)(=O)c1ccc2c(c1)[C@H]1C=CC[C@H]1[C@@H](c1cccc(Cl)c1)N2 the results were FLuc counter inactive and SMN2 splice up inactive.
Screening COc1ccc(-n2nc(C(=O)N3CCN(c4cccc(C)c4C)CC3)c3c4ccccc4n(C)c3c2=O)cc1 returned FLuc counter inactive and SMN2 splice up inactive.
O=C(NC(=S)Nc1ccc(N2CCOCC2)cc1)c1ccc2c(c1)OCCO2 was read as Luc counter inactive, FLuc counter inconclusive, Rab9 prom act inactive, NPC1 prom act inactive, ELG1 genotoxic inactive and SMN2 splice up inactive.
COc1cc(/C=C2\CCc3ccccc3C2=O)cc(OC)c1OC was read as Luc counter inactive, FLuc counter inconclusive, Rab9 prom act inactive, NPC1 prom act inactive, ELG1 genotoxic inactive and SMN2 splice up inactive.
Screening Cc1ccc(/C=C/C(=O)NC(=S)Nc2ccc(S(=O)(=O)Nc3cc(C)on3)cc2)cc1 returned FLuc counter 9.5µM, Rab9 prom act inactive, NPC1 prom act inactive and ELG1 genotoxic inactive.
`C#CCN1C(=O)S/C(=C/c2cc(C)n(CC)c2C)C1=O` gave FLuc counter 2.13µM, Rab9 prom act 1.58µM, NPC1 prom act 2.82µM and ELG1 genotoxic inconclusive.
`COc1cc2ccccc2cc1C(=O)Nc1ccc2oc(=O)ccc2c1` gave FLuc counter inactive, Rab9 prom act inactive, NPC1 prom act inactive and ELG1 genotoxic inactive.
Screening CCOC(=O)C1CCN(c2c(Nc3ccc4c(c3)OCCO4)c(=O)c2=O)CC1 returned Luc counter inactive, FLuc counter 21µM, Rab9 prom act inactive, NPC1 prom act inactive, ELG1 genotoxic inconclusive and SMN2 splice up inactive.
`NC(=O)C1CCN(C(=O)c2ccc(-c3ccccc3Cl)o2)CC1` gave FLuc counter 9.53µM, Rab9 prom act 2.51µM, NPC1 prom act inconclusive and ELG1 genotoxic inconclusive.
`CC(C)n1c(NCc2ccccc2O)nc2ccccc21` gave FLuc counter inactive, Rab9 prom act inactive, NPC1 prom act inactive and ELG1 genotoxic inactive.
COc1ccc(-n2nc(C(=O)NCC(=O)N3CCN(C)CC3)c3ccccc3c2=O)cc1OC was read as Luc counter inactive, FLuc counter inconclusive, Rab9 prom act inactive, NPC1 prom act inactive, ELG1 genotoxic inactive and SMN2 splice up inactive.
For Cc1c(Cl)ccc2sc(NC(=O)C3CC3)nc12 the results were FLuc counter inconclusive, Rab9 prom act inactive, NPC1 prom act inactive and ELG1 genotoxic inactive.
